HePTP inhibitor: inhibitors of human HePTP phosphatase. hit rate 0.64% among 110,000. AID 521. recombinant HePTP phosphatase activity, OD absorbance. P35236. inhibition, % at 20 µM; in the data active = inhibition above about 50%;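 also: plate controls were vehicle for no effect and reference inhibitor for full effect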
FXIIa mix inh: blocks human factor XIIa in pooled compound mixtures; P00748; purified FXIIa, fluorogenic substrate; inhibition, % at 5 µM; hit rate 0.2% among 62,000;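 also: 0% = enzyme without compound and 100% = no enzyme blank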
FXIa inh mix: inhibitors of human coagulation factor XIa, pooled mixtures; P03951; purified FXIa, fluorogenic substrate; inhibition, % at 5 µM; hit rate 0.19% among 62,000; AID 680;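 also: each value is inhibition by a whole ten-compound pool holding the compound; 0% = enzyme with no mixture and 100% = wells lacking enzyme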
D1 mod: D1 dopamine receptor (human) allosteric modulation. B-score at 10 µM. P21728. hit rate 5.9% among 58,000. HEK293 D1, CRE-luciferase, dopamine EC30 potentiation; actives deviate in either direction;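 active = luminescence count or its row- and column-corrected plate score outside the 99.7% band of the plate's sample wells, on either side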
Target sequence (P21728 whole entry, looked up): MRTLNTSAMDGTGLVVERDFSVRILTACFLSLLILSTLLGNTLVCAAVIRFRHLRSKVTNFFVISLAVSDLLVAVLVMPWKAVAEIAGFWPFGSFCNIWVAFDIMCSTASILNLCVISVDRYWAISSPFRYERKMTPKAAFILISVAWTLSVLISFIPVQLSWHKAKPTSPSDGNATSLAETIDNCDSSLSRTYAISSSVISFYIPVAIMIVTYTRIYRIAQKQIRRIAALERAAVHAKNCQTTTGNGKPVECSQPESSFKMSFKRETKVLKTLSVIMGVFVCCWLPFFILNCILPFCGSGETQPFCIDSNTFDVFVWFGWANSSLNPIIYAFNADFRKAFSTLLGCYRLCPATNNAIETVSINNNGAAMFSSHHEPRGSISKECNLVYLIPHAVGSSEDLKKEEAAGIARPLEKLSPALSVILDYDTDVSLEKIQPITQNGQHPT
TNAP act DEA: activates human TNAP at intermediate phosphate acceptor concentration. purified TNAP, CDP-star luminescence, 100 mM DEA, 30 min; stronger effect = higher value; scale: 0 levamisole-inhibited, 1 vehicle-only enzyme. activation factor at 20 µM. 64,000 tested, under 10 active;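 active = activation factor of at least 2 at 20 µM, relative to controls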
Calb biofilm kill: kills Candida albicans biofilms. C. albicans biofilm + clotrimazole, Alamar Blue. inhibition, % at 6 µM. hit rate 0.14% among 85,000. AID 834;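 active = inhibition above 20%; inactive = inhibition below 20%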;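 also: preformed 24 hr biofilms exposed to compound for 48 hr; 0% = biofilm without compound and 100% = blank killed by clotrimazole plus chlorhexidine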
D1 mod confirm: confirmation of human D1 dopamine receptor allosteric modulators; shares compounds with D1 mod; hit rate 88% among 2,200; luminescence at 10 µM; HEK293 D1 CRE-luciferase, dopamine EC30 potentiation; stronger effect = higher value;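 active = luminescence in either of two replicates above the same-plate mean plus 3 SD of the low-dose dopamine control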
D1 ag no DA: secondary test of D1 modulators: activity without dopamine. shares compounds with D1 mod. HEK293 D1 CRE-luciferase, luminescence, no dopamine; stronger effect = higher value. luminescence at 10 µM. hit rate 0.8% among 1,900. AID 646; in the data active = luminescence above about 3900
Isoprot counter: counter-screen for D1 modulators: isoproterenol response in HEK293 cells; shares compounds with D1 mod; HEK293 D1 CRE-luciferase, isoproterenol EC30 counter-screen; stronger effect = higher value; luminescence at 10 µM; hit rate 63% among 2,200;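 active = luminescence in either replicate above plate mean of wells with a partly effective reference agonist dose plus 3 SD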;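 also: isoproterenol raises cAMP through native beta-adrenoceptor Gs so signal bypasses D1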
Numbers without * were called inactive. This excerpt belongs to a sample that is enriched for hits. Rule as the data show it, unless noted: active = inhibition above about 20% (passing the limit was not always enough); inactive = the rest.

For CCNc1sc(C(=O)c2cccs2)c(N)c1-c1nc2ccccc2s1 the results were HePTP inhibitor 10.0, FXIIa mix inh 12.6, FXIa inh mix -2.3, D1 mod -0.00301, TNAP act DEA 0.9 and Calb biofilm kill 8.0.
O=S1(=O)N=C(N2CCCc3ccccc32)c2ccccc21 was read as HePTP inhibitor 1.6, FXIIa mix inh -11.9, FXIa inh mix 5.2, D1 mod 0.932 and TNAP act DEA 0.9.
CCCc1nc(N2CCOCC2)c(C#N)c2c1CCCC2 was read as HePTP inhibitor 7.0, FXIIa mix inh -10.5, FXIa inh mix 5.2, D1 mod 6.54*, TNAP act DEA 0.9, Calb biofilm kill 3.5, D1 mod confirm 7888*, D1 ag no DA 1524 and Isoprot counter 3412.
For O=C(Nc1ncccn1)c1sc2ccccc2c1Cl the results were HePTP inhibitor -8.4.
For N#Cc1c(N2CCN(C(=O)c3ccccc3)CC2)nc(-c2ccccc2)c2c1CCCC2 the results were Calb biofilm kill 8.5.
Screening COc1ccc(N(CC(=O)Nc2cccc(SC)c2)S(=O)(=O)c2ccccc2)cc1 returned HePTP inhibitor -8.7.
Screening COc1ccc(Nc2nc3ccccc3nc2NS(=O)(=O)c2cccs2)cc1 returned Calb biofilm kill 4.4.
`CCOc1ccc(-c2nnn(CC(=O)c3ccc4c(c3)OCCO4)n2)cc1OCC` gave HePTP inhibitor 0.3, FXIIa mix inh -1.9, FXIa inh mix -29.1, D1 mod 9.26*, TNAP act DEA 1, Calb biofilm kill 0.3, D1 mod confirm 18056*, D1 ag no DA 1596 and Isoprot counter 4056*.
Screening Cc1onc(-c2ccccc2)c1C(=O)Nc1ccc2c(c1)OCO2 returned HePTP inhibitor 7.2, FXIIa mix inh 3.5, FXIa inh mix 9.8, D1 mod 4.99*, TNAP act DEA 0.9, Calb biofilm kill 9.2, D1 mod confirm 11760*, D1 ag no DA 1796 and Isoprot counter 3072.
Screening O=C(CSc1nc2ccccc2[nH]1)Nc1ccccc1N1CCOCC1 returned HePTP inhibitor 5.1, FXIIa mix inh 3.3, FXIa inh mix -19.0, TNAP act DEA 0.9 and Calb biofilm kill 6.1.
`COC(=O)CCc1c(C)c(C#N)c2nc3ccccc3n2c1N1CCCC1` gave HePTP inhibitor -4.5, FXIIa mix inh 1.9, FXIa inh mix 1.7, D1 mod 5.54*, TNAP act DEA 1, Calb biofilm kill -1.4, D1 mod confirm 10456* and Isoprot counter 3348*.
CCCn1c(=O)c(C(=O)NCc2cccnc2)c(O)c2ccccc21 was read as HePTP inhibitor 2.9, FXIIa mix inh -1.2, FXIa inh mix 1.6, D1 mod 8.41*, TNAP act DEA 0.9, Calb biofilm kill -1.6, D1 mod confirm 15012*, D1 ag no DA 1692 and Isoprot counter 3172*.
COC(=O)c1ccc(C(=O)OC)c(NC(=O)COC(=O)C23CC4CC(CC(O)(C4)C2)C3)c1 was read as HePTP inhibitor 0.9, FXIIa mix inh -0.7, FXIa inh mix 4.1, D1 mod 3.15*, TNAP act DEA 1, Calb biofilm kill -0.8, D1 mod confirm 5580*, D1 ag no DA 1192 and Isoprot counter 2280.
Screening O=c1cc(CO)oc(CN2CCN(c3ccccc3)CC2)c1O returned FXIIa mix inh 0.6, FXIa inh mix 0.9, D1 mod 3.09*, Calb biofilm kill 4.3, D1 mod confirm 7092, D1 ag no DA 1768 and Isoprot counter 2460.
Screening COC1(OC)N=C(N)C2(C#N)C(c3cccc(Oc4ccccc4)c3)C12C#N (stereo unspecified) returned HePTP inhibitor 4.0, FXIIa mix inh 0.8, FXIa inh mix 4.1, D1 mod 18.9*, TNAP act DEA 0.9, Calb biofilm kill 8.3, D1 mod confirm 16148*, D1 ag no DA 1756 and Isoprot counter 3936*.
For Cc1cc(C)cc(OCC(=O)Nc2ccc(C)cc2Br)c1 the results were HePTP inhibitor 5.1.
Cc1ccc(-c2nn(C)c(=O)c3ccccc23)cc1S(=O)(=O)NCCO was read as HePTP inhibitor 2.1, FXIIa mix inh 6.7, FXIa inh mix 12.1, D1 mod 4.14*, TNAP act DEA 0.9, Calb biofilm kill 2.5, D1 mod confirm 6200*, D1 ag no DA 1504 and Isoprot counter 2988.
Screening CC1=Nc2ccccc2/C1=C\c1sc(=S)n(-c2ccccc2)c1O returned HePTP inhibitor -1.5.
For Cc1c(NC(=O)c2nn3c(C(F)(F)F)c4c(nc3c2Cl)-c2ccccc2CC4)c(=O)n(-c2ccccc2)n1C the results were HePTP inhibitor -12.7.
Screening NC1=NC(c2ccc(Br)cc2)n2c(nc3ccccc32)N1 (stereo unspecified) returned HePTP inhibitor 14.8, FXIIa mix inh 0.4, FXIa inh mix 3.9, D1 mod 10.2*, TNAP act DEA 1.3, Calb biofilm kill 8.8, D1 mod confirm 11596*, D1 ag no DA 1556 and Isoprot counter 3012.
CCOC(=O)C1=C(C)Nc2ccc(C)cc2S1 was read as Calb biofilm kill 5.5.
Screening O=C1C=CC(=O)N1c1ccccc1SC(F)(F)F returned HePTP inhibitor -0.3.
Screening CCC(=O)n1nc(NCc2ccc(OC)c(OC)c2)nc1NCc1ccc(OC)c(OC)c1 returned HePTP inhibitor 10.0, FXIIa mix inh 5.4, FXIa inh mix -0.5, D1 mod 5.96*, TNAP act DEA 0.9, Calb biofilm kill 1.6, D1 mod confirm 15072* and Isoprot counter 5080*.
`CCOC(=O)CSc1nc2c(sc(=S)n2Cc2ccco2)c(=O)n1-c1ccccc1` gave HePTP inhibitor 2.6, FXIIa mix inh 4.5, FXIa inh mix -6.6, D1 mod 4.47*, TNAP act DEA 0.8, Calb biofilm kill 3.7, D1 mod confirm 8252*, D1 ag no DA 1608 and Isoprot counter 2980.
CCC(=O)Nc1ccc2c(c1)OCCO2 was read as Calb biofilm kill -0.6.
`COC(C)(C)c1cc(C(C)(C)C)nc(N)n1` gave HePTP inhibitor 1.1, FXIIa mix inh -20.5, FXIa inh mix 4.1, D1 mod 3.09*, TNAP act DEA 0.9, Calb biofilm kill 6.7, D1 mod confirm 10892* and Isoprot counter 2772*.
O=C(Nc1cccc(NS(=O)(=O)c2ccccc2)c1)c1ccccc1Cl was read as HePTP inhibitor 3.7.
`CCOC(=O)N1CCN(c2ncnc3c2cnn3-c2ccc(OC)cc2)CC1` gave HePTP inhibitor 6.1, TNAP act DEA 0.9 and Calb biofilm kill -4.7.
